Laboratory results taken from PubChem BioAssay AID1159580 (chemical genetic matrix, 2015).
In all, about 5,500 compounds went through this assay and about 2,000 (36%) were called active. Inconclusive results (about 18%) are left out. Cut-off read from the data, not from the text of the source: active = normalized growth mostly below about 0.91 (no sharp cut-off); inconclusive = no clear call, values can overlap the other calls; inactive = mostly above about 0.92. This is one part of the list.

Test: chemical genetic growth profiling, strain panel (AID 1159580);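 note: tested at 20 µM; growth read once vehicle control cultures reached saturation at 30 °C; 1 = growth at the plate median or of vehicle wells; lower values mean less growth of the strain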
Details: growth OD
[1] = S. cerevisiae deletion strains, locus YDL101C, strain DUN1, active compounds read low
[2] = S. cerevisiae deletion strains, locus YHR030C, strain SLT2, active compounds read low
[3] = S. cerevisiae deletion strains, locus YAL013W, strain DEP1, active compounds read low
[4] = S. cerevisiae deletion strains, locus YBR229C, strain ROT2, active compounds read low
[5] = S. cerevisiae deletion strains, locus YCL061C, strain MRC1, active compounds read low
[6] = S. cerevisiae deletion strains, locus YDL134C, strain PPH21, active compounds read low
[7] = S. cerevisiae deletion strains, locus YDR150W, strain NUM1, active compounds read low
[8] = S. cerevisiae deletion strains, locus YEL061C, strain CIN8, active compounds read low
[9] = S. cerevisiae deletion strains, locus YGR078C, strain PAC10, active compounds read low
[10] = S. cerevisiae deletion strains, locus YHR087W, strain rtc3, active compounds read low
[11] = S. cerevisiae deletion strains, locus YJR043C, strain POL32, active compounds read low
[12] = S. cerevisiae deletion strains, locus YJR075W, strain HOC1, active compounds read low
[13] = S. cerevisiae deletion strains, locus YLR039C, strain RIC1, active compounds read low
[14] = S. cerevisiae deletion strains, locus YLR058C, strain SHM2 (second series), active compounds read low
[15] = S. cerevisiae deletion strains, locus YLR085C, strain ARP6, active compounds read low
[16] = S. cerevisiae deletion strains, locus YLR262C, strain YPT6, active compounds read low
[17] = S. cerevisiae deletion strains, locus YML094W, strain GIM5, active compounds read low
[18] = S. cerevisiae deletion strains, locus YMR219W, strain ESC1, active compounds read low
[19] = S. cerevisiae deletion strains, locus YMR263W, strain SAP30, active compounds read low
[20] = S. cerevisiae deletion strains, locus YMR307W, strain GAS1, active compounds read low
[21] = S. cerevisiae deletion strains, locus YNL153C, strain GIM3, active compounds read low
[22] = S. cerevisiae deletion strains, locus YNL298W, strain CLA4 (second series), active compounds read low
[23] = S. cerevisiae deletion strains, locus YNL322C, strain KRE1, active compounds read low
[24] = S. cerevisiae deletion strains, locus YNR030W, strain Alg12, active compounds read low
[25] = S. cerevisiae deletion strains, locus YPL055C, strain LGE1, active compounds read low
[26] = S. cerevisiae deletion strains, locus YPL241C, strain CIN2, active compounds read low
[27] = S. cerevisiae deletion strains, locus YPR135W, strain CTF4, active compounds read low

Measured: normalized growth

FC(F)(F)c1cc(NC(=S)SCCSC(=S)Nc2cc(C(F)(F)F)cc(C(F)(F)F)c2)cc(C(F)(F)F)c1
inactive: S. cerevisiae deletion strains, locus YAR019C, strain CDC15, active compounds read low 0.993 | S. cerevisiae deletion strains, locus YBL105C, strain PKC1, active compounds read low 0.989 | S. cerevisiae deletion strains, locus YBR135W, strain CKS1, active compounds read low 1 | S. cerevisiae deletion strains, locus YBR136W, strain MEC1, active compounds read low 0.986 | S. cerevisiae deletion strains, locus YBR160W, strain CDC28, active compounds read low 0.997 | S. cerevisiae deletion strains, locus YDL017W, strain CDC7, active compounds read low 0.991 | S. cerevisiae deletion strains, locus YDL028C, strain MPS1, active compounds read low 0.991 | [1] 1 | S. cerevisiae deletion strains, locus YDL108W, strain KIN28, active compounds read low 0.99 | S. cerevisiae deletion strains, locus YDL132W, strain cdc53, active compounds read low 0.988 | S. cerevisiae deletion strains, locus YDL214C, strain PRR2, active compounds read low 0.889 | S. cerevisiae deletion strains, locus YDR052C, strain DBF4, active compounds read low 1 | S. cerevisiae deletion strains, locus YDR054C, strain cdc34, active compounds read low 0.994 | S. cerevisiae deletion strains, locus YDR226W, strain ADK1, active compounds read low 0.994 | S. cerevisiae deletion strains, locus YDR477W, strain SNF1, active compounds read low 0.951 | S. cerevisiae deletion strains, locus YER123W, strain YCK3, active compounds read low 0.949 | S. cerevisiae deletion strains, locus YER133W, strain GLC7, active compounds read low 0.911 | S. cerevisiae deletion strains, locus YFL009W, strain cdc4, active compounds read low 1 | S. cerevisiae deletion strains, locus YFL029C, strain CAK1, active compounds read low 0.994 | S. cerevisiae deletion strains, locus YFR003C, strain YPI1, active compounds read low 0.993 | S. cerevisiae deletion strains, locus YFR019W, strain FAB1, active compounds read low 1.01 | S. cerevisiae deletion strains, locus YFR028C, strain CDC14, active compounds read low 0.993 | S. cerevisiae deletion strains, locus YGR040W, strain KSS1, active compounds read low 0.951 | S. cerevisiae deletion strains, locus YGR052W, strain FMP48, active compounds read low 1.04 | S. cerevisiae deletion strains, locus YGR092W, strain DBF2, active compounds read low 0.993 | [2] 0.984 | S. cerevisiae deletion strains, locus YHR079C, strain IRE1, active compounds read low 1.04 | S. cerevisiae deletion strains, locus YHR082C, strain KSP1, active compounds read low 1.03 | S. cerevisiae deletion strains, locus YHR205W, strain SCH9, active compounds read low 0.983 | S. cerevisiae deletion strains, locus YIL147C, strain SLN1, active compounds read low 0.97 | S. cerevisiae deletion strains, locus YJL095W, strain BCK1, active compounds read low 1.08 | S. cerevisiae deletion strains, locus YJL128C, strain PBS2, active compounds read low 0.954 | S. cerevisiae deletion strains, locus YJL157C, strain FAR1, active compounds read low 0.884 | S. cerevisiae deletion strains, locus YJR016C, strain ILV3, active compounds read low 0.995 | S. cerevisiae deletion strains, locus YJR066W, strain TOR1 (second series), active compounds read low 0.94 | S. cerevisiae deletion strains, locus YJR066W, strain TOR1, active compounds read low 1.09 | S. cerevisiae deletion strains, locus YKL048C, strain ELM1, active compounds read low 0.971 | S. cerevisiae deletion strains, locus YKL067W, strain YNK1, active compounds read low 0.862 | S. cerevisiae deletion strains, locus YKL101W, strain HSL1, active compounds read low 0.968 | S. cerevisiae deletion strains, locus YKL193C, strain SDS22, active compounds read low 0.992 | S. cerevisiae deletion strains, locus YKL203C, strain TOR2, active compounds read low 1.06 | S. cerevisiae deletion strains, locus YLR113W, strain HOG1, active compounds read low 0.869 | S. cerevisiae deletion strains, locus YLR133W, strain CKI1, active compounds read low 0.972 | S. cerevisiae deletion strains, locus YLR403W, strain SFP1, active compounds read low 0.982 | S. cerevisiae deletion strains, locus YML070W, strain DAK1, active compounds read low 0.908 | S. cerevisiae deletion strains, locus YMR001C, strain CDC5, active compounds read low 0.997 | S. cerevisiae deletion strains, locus YMR205C, strain PFK2 (second series), active compounds read low 0.988 | S. cerevisiae deletion strains, locus YMR277W, strain FCP1, active compounds read low 0.986 | S. cerevisiae deletion strains, locus YNL006W, strain LST8, active compounds read low 0.996 | S. cerevisiae deletion strains, locus YNL020C, strain ARK1, active compounds read low 0.973 | S. cerevisiae deletion strains, locus YNL161W, strain CBK1, active compounds read low 0.998 | S. cerevisiae deletion strains, locus YNL183C, strain NPR1, active compounds read low 1.03 | S. cerevisiae deletion strains, locus YNL207W, strain RIO2, active compounds read low 0.987 | S. cerevisiae deletion strains, locus YNL222W, strain SSU72, active compounds read low 0.989 | S. cerevisiae deletion strains, locus YNL307C, strain MCK1 (second series), active compounds read low 0.984 | S. cerevisiae deletion strains, locus YOL078W, strain AVO1, active compounds read low 0.992 | S. cerevisiae deletion strains, locus YOL136C, strain PFK27, active compounds read low 0.933 | S. cerevisiae deletion strains, locus YOR061W, strain CKA2, active compounds read low 0.994 | S. cerevisiae deletion strains, locus YOR119C, strain RIO1, active compounds read low 1.02 | S. cerevisiae deletion strains, locus YOR231W, strain MKK1, active compounds read low 1.03 | S. cerevisiae deletion strains, locus YOR329C, strain SCD5, active compounds read low 0.996 | S. cerevisiae deletion strains, locus YPL031C, strain PHO85, active compounds read low 0.963 | S. cerevisiae deletion strains, locus YPL153C, strain RAD53, active compounds read low 0.946 | S. cerevisiae deletion strains, locus YPL204W, strain HRR25, active compounds read low 0.932 | S. cerevisiae deletion strains, locus YPL209C, strain IPL1, active compounds read low 0.992 | S. cerevisiae deletion strains, locus YPL256C, strain CLN2, active compounds read low 0.926 | S. cerevisiae deletion strains, locus YPR025C, strain CCL1, active compounds read low 0.999 | S. cerevisiae deletion strains, locus YPR106W, strain ISR1, active compounds read low 0.998 | S. cerevisiae deletion strains, locus YPR111W, strain DBF20, active compounds read low 0.988 | S. cerevisiae deletion strains, strain NNK1, active compounds read low 0.986 | S. cerevisiae deletion strains, strain TSCII, active compounds read low 0.993

O=C(CN1CCOCC1)Nc1cc(C(F)(F)F)cc(C(F)(F)F)c1
inactive: [3] 0.999 | [4] 1.01 | [5] 1.01 | [1] 1 | [6] 0.995 | [7] 1 | [8] 1.01 | [9] 1.01 | [2] 1.02 | [10] 0.995 | [11] 0.974 | [12] 0.986 | [13] 1.06 | [14] 1 | [15] 0.988 | [16] 1.05 | [17] 0.996 | [18] 1.01 | [19] 0.986 | [20] 1.01 | S. cerevisiae deletion strains, locus YNL128W, strain TEP1, active compounds read low 0.993 | [21] 0.99 | [22] 0.992 | [23] 1 | [24] 0.994 | [25] 0.972 | [26] 1.07 | [27] 1.02 | S. cerevisiae strains, strain wild type, active compounds read low 0.999

CC(C)(CC(=O)O)CC(=O)Nc1cc(C(F)(F)F)cc(C(F)(F)F)c1
active: [24] 0.537 | [26] 0.639
inactive: [3] 0.997 | [4] 1.01 | [5] 1.03 | [1] 0.997 | [6] 0.999 | [7] 0.993 | [8] 0.998 | [9] 1.01 | S. cerevisiae deletion strains, locus YGR229C, strain SMI1, active compounds read low 1 | [2] 1.01 | [10] 1 | S. cerevisiae deletion strains, locus YJL187C, strain SWE1, active compounds read low 1 | [11] 0.997 | [12] 0.997 | [13] 1.03 | [14] 1.01 | [15] 1.03 | [16] 1.02 | [17] 0.969 | [18] 1.01 | [19] 1.05 | [20] 0.967 | [21] 1.01 | [22] 1.01 | [23] 0.973 | S. cerevisiae deletion strains, locus YOL006C, strain TOP1, active compounds read low 0.964 | [25] 1.01 | [27] 1.06
